This is a sample that favours compounds with a hit; in the whole collection about 2.3% have one here.
aSyn yeast inh: inhibitors of alpha-synuclein toxicity in yeast. 0.14% of 370,000 active. AID 652106. Yeast expressing alpha-synuclein, growth rescue, BacTiter-Glo, 24 h. Potency, µM (doses to about 46.1 µM), for the others: at the highest dose growth rescue (activation), actives largely listed as activators; further: potency means the concentration at half of the fitted maximal effect; % of control where 0% means no effect; nearly all actives have a fitted effect of over 65% in size
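Galactose-induced alpha-syn yeast (OD600=0.02, raffinose-pregrown) + pinned cpd, 24 hr, 30 deg C; growth by BacTiter-Glo luminescence. Growth restoration scores as activation.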
Abeta yeast res: compounds reversing amyloid beta toxicity in yeast. 0.063% of 410,000 active. AID 1347071. yeast expressing A-beta42, growth rescue, OD600, 48 h; response scale: 0% DMSO, 100% iron-clioquinol control. Potency, µM (doses to about 46.1 µM), most hits filed as activators; further: potency means the concentration at half of the fitted maximal effect; nearly all actives have a fitted effect of over 55% in size
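Yeast growth medium received pinned compounds, then yeast cells expressing toxic A-beta were added; plates incubated at 30 C for 48 hr. Growth read as absorbance at 600 nm, normalized to DMSO and equimolar FeCl3 plus clioquinol controls.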
MmCpn inh: M. maripaludis TRiC chaperonin inhibition; purified Mm-Cpn ATPase, ADP Transcreener TR-FRET; Potency, µM (titrated, usually from 76.9 µM), for the others: at the highest dose activity, negative = inhibition, most hits filed as inhibitors; 0.031% of 330,000 active; AID 504842; further: potency means the concentration at half of the fitted maximal effect; on the % scale 0 is the no-effect control and ±100 the full control effect; nearly all actives have a fitted effect of over 80% in size
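Measured: ADP formation by purified Mm-CPN. Conditions: 25 nM protein, 10 uM ATP, Tris pH 7.4 with Mg2+, K+ and DTT, 37°C for 30 min. Detection: Transcreener HTRF after 30 min at room temperature.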
FUS yeast rescue: rescues growth of FUS-expressing yeast; Potency, µM (top dose mostly 76.6 µM), usual class: activators; S. cerevisiae FUS-expressing, growth rescue, OD600, 24 h; 0.24% of 390,000 active;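 further: potency means the concentration at half of the fitted maximal effect; plate controls were DMSO vehicle for no effect and reference control for full effect; nearly all actives have a fitted effect of over 55% in size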
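Read-out: OD at 600 nm after 24hr at 30C, reporting rescue of FUS-induced yeast toxicity. Cells at OD 0.005 in galactose (2%) minimal medium; compounds tested in a dilution series; CP55940 titration from 92uM final as control.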
CCT modulator: modulators of cytosolic chaperonin (CCT/TRiC) activity; 0.3% of 360,000 active; AID 651819; purified chaperonin ATPase assay, HTRF ADP detection, 30 min; activity change, % (no concentration beside the values), hits read low; in the data active means activity change below about -30%; further: on the % scale 0 is the no-effect control and ±100 the full control effect
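Nucleotide hydrolysis assay: TRiC at 20–40 nM final (set by batch activity) with 10 uM ATP, 30 min at 37 °C, in presence of 76 uM compound. Detection by competitive ADP HTRF, 30 min ambient.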
TDP43 rescue: TDP-43 toxicity inhibition in yeast; TDP-43 expressing yeast growth rescue, BacTiter-Glo, 24 h; Potency, µM (series often up to 46.1 µM), for the others: at the top dose growth rescue (activation), hits mostly activators; 1.8% of 410,000 active; AID 652104; further: potency means the concentration at half of the fitted maximal effect; % of control where 0% means no effect; nearly all actives have a fitted effect of over 50% in size
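In this qHTS, compounds that restore growth of yeast expressing TDP-43 appear as activators. Cells (OD600=0.02, galactose medium, raffinose-pregrown) are incubated with compound 24 hr at 30 deg C and growth is quantified by BacTiter-Glo.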
* hit, by the source's call; i = inactive; ? = inconclusive; . = no result given; [ ] = remark or other dose. Unless noted, the call rests on the fitted dose curve; in most records, active means well fitted curve in the direction sought with a large enough effect; inconclusive means small, poorly fitted or top-dose-only effect, or another doubt; inactive means no such curve, though single readings can be large; an effect the other way counts as inactive or inconclusive.

SMILES | aSyn yeast inh | Abeta yeast res | MmCpn inh | FUS yeast rescue | CCT modulator | TDP43 rescue
CN1C(=O)C2(N=c3ccccc3=N2)c2ccccc21 | 15% | i | -1% | i | -2 | 11µM*
C=CCNC(=O)/C(C#N)=C/c1cc(Br)ccc1OC | -1% | i | 2% | i | -3 | 11µM*
COc1cc(OC)c(C2N(C)c3ccccc3N2C)cc1OC | . | . | -1% | . | . | .
CC(=O)N1CCN=C1SCc1ccccc1Cl | -3% | i | -1% | i | 1 | 25%
COc1ccc(Br)cc1/C=C/C(=O)c1ccc(NC(C)=O)cc1 | -8% | i | -1% | i | -1 | 18µM*
CCCCCCCCN1C(=O)[C@H](CC(=O)N2CCN(C(=O)C3CC3)CC2)C[C@@]2(C(=O)OC)CC(C)(C)CC=C12 | -31% | i | . | 16µM* | . | -88%
N#CN=c1snc(-c2ccccc2Cl)n1-c1ccccc1Cl | 0% | . | . | . | . | .
CC(C)(C)c1csc(NC(=O)c2cccs2)n1 | -13% | i | 2% | i | -1 | 16µM*
Clc1cccc(-n2ncc3c(NC4CCCCC4)ncnc32)c1 | . | i | . | i | . | 16µM*
CC(=O)Nc1cccc(C(=O)OCc2ccccc2)c1 | -7% | i | -2% | i | 1 | 13µM*
Cc1ccc(NC(=S)NNC(=O)C2CC2c2ccc(C)cc2)cc1 (stereo not given) | 1% | ? | 0% | 28µM* | 1 | 0%
COc1ccc(-c2cc(NC=O)c3ncc(-c4cccc(OC)c4)n3c2)cc1 | -16% | i | . | i | 0 | 10µM*
CCOC(=O)CNC(=S)N(Cc1ccccc1)Cc1cccnc1 | 3% | i | 1% | i | -34* | 10%[9.22 µM]
Cc1ccc(C)c(N2CCN(C(=O)c3ccc4nsnc4c3)CC2)c1 | 4% | i | -1% | i | -3 | 11µM*
O=C(Nc1nc(-c2ccc(Cl)s2)cs1)c1cccs1 | -49% | i | -14% | i | -1 | ?
Cc1ccc(OCC(=O)Nc2ccc(Cl)c(-c3nc4ncccc4o3)c2)cc1C | ? | i | . | i | . | 18µM*
CCOCCCNC(=O)C1CCN(S(=O)(=O)c2cc3c(cc2Br)CCN3C(=O)CC)CC1 | . | . | . | i | . | .
CCOc1ccccc1CNS(=O)(=O)c1cc(-c2onc(C)c2C)ccc1OC | . | i | . | ? | . | 22%
Cc1ccc(-c2onc(C)c2C)cc1S(=O)(=O)NCc1cccs1 | . | i | . | i | . | 16µM*
COc1ccc(NC(=O)c2c(NC(=O)C(F)(F)F)sc3c2CCCCC3)cc1 | . | i | . | i | . | ?
COC(=O)C1=C2c3[nH]c4ccccc4c3CCN2C(=O)CC1 | 10% | i | . | i | -5 | 10µM*
Cc1nc(-c2ccc(F)cc2)sc1CCNC(=O)c1ccc(C(C)(C)C)cc1 | . | i | . | i | . | -3%
COc1cccc(CNC(=O)Cn2c(-c3ccccc3)cc(C(C)=O)c2C)c1OC | . | . | . | i | . | .
CCOc1ccc(NC(=O)c2nc(S(=O)(=O)Cc3ccc(F)cc3)ncc2Cl)cc1 | 4% | . | . | . | . | .
c1ccc(Nc2nc(-c3cccnc3)cs2)nc1 | -2% | i | 0% | i | 0 | 15%
Cn1c(=O)c(=O)n(C)c2cc(S(=O)(=O)N3CCN(Cc4ccc(F)cc4)CC3)ccc21 | . | . | . | i | . | .
COc1ccc(C(=O)N2CCCc3ccccc32)cc1 | 4% | i | -1% | i | -2 | 18%

Assay outcomes from PubChem BioAssay.
